Assay results: PubChem BioAssay (NCATS)
Values without a mark were called inactive. Inconclusive results are not listed. A call without a number means that no potency is given here. Active and inactive are the calls of the source. Calls come from the whole dose curve; as a rule, active = well fitted curve in the direction sought with a large enough effect; inconclusive = small, poorly fitted or top-dose-only effect, or another doubt; inactive = no such curve, though single readings can be large; an effect the other way counts as inactive or inconclusive.

Each molecule was assayed against Cytochrome P450 2C9 (Homo sapiens) (UniProt P11712) (assay: qHTS Assay for Inhibitors and Substrates of Cytochrome P450 2C9 (AID 883; note: nearly all actives have a fitted effect of over 60% in size; note: potency is the fitted concentration of half-maximal effect)). Settings: recombinant CYP2C9, luciferin-H luminescence, 60 min; series mostly up to 25.6 µM.
Cytochrome P450 2C9 (Homo sapiens), sequence (P11712 whole entry, looked up): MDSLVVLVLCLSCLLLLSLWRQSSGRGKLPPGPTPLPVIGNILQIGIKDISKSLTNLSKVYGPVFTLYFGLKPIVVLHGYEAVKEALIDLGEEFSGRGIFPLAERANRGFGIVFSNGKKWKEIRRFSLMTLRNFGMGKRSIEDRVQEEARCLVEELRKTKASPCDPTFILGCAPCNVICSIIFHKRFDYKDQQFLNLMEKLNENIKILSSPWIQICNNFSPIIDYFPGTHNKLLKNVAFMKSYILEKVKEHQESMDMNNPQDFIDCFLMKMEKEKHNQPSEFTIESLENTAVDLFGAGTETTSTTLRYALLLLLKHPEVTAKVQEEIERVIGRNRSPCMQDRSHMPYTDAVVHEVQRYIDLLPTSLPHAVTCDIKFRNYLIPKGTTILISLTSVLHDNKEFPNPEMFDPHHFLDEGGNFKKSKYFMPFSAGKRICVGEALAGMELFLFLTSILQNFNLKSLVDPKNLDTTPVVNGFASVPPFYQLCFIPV
Outline: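 Human CYP2C9 (10nM) hydroxylated Luciferin-H (100uM, at its KM) to luciferin in 25mM KPO4. Compound was preincubated 10 min at 37C, then NADPH regeneration started a 60 min reaction at 37C. Luminescence was read after detection reagent, normalized to 57uM sulphaphenazole.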

Compound	Potency
NS(=O)(=O)c1ccc(C(=O)O)cc1	inactive
O=C(O)COC(=O)Cc1ccccc1Nc1c(Cl)cccc1Cl	1580 nM (active)
Cc1cccc(Nc2ccccc2C(=O)O)c1C	7940 nM (active)
C[C@@H]1CCC[C@H](C)N1	inactive

These molecules were tested against Cytochrome P450 3A4 (Homo sapiens) (UniProt P08684) (assay: qHTS Assay for Inhibitors and Substrates of Cytochrome P450 3A4 (AID 884; note: nearly all actives have a fitted effect of over 50% in size)). Settings: recombinant CYP3A4, Luciferin-PPXE luminescence; series mostly up to 57.1 µM.
Cytochrome P450 3A4 (Homo sapiens), sequence (P08684 whole entry, looked up): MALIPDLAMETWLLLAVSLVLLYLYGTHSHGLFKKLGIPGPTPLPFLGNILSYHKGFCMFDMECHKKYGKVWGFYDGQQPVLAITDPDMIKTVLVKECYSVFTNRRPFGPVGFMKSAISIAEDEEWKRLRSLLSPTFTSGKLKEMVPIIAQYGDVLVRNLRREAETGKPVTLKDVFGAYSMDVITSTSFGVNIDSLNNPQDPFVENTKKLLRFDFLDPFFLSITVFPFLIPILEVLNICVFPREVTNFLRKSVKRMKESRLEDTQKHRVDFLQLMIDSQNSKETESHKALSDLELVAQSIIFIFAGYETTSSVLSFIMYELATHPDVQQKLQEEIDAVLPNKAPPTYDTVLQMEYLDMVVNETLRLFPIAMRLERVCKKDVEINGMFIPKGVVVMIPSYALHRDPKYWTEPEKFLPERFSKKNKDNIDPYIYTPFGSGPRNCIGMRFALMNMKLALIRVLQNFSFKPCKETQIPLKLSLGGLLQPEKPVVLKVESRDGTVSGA
Outline: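 Luminescent readout of luciferin produced by CYP3A4 (20 nM) dealkylation of Luciferin-PPXE, 25 uM (its KM). NADPH-driven reaction ran 60 min at RT after 10 min compound preincubation; data scaled to 57 uM ketoconazole as 100% inhibition.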

Compound	outcome	activity change, negative = inhibition
CC(=O)NCc1c(I)c(NC(C)=O)c(I)c(C(=O)O)c1I	inactive	–
NS(=O)(=O)c1ccc(C(=O)O)cc1	–	-0.84% [at 11.4 µM]
Cc1cccc(Nc2ccccc2C(=O)O)c1C	inactive	–
Cc1c(NC(C)C)c(=O)n(-c2ccccc2)n1C	inactive	–
NC(=O)c1ccc([N+](=O)[O-])cc1Cl	inactive	–
O=C(Cn1ccnc1[N+](=O)[O-])NCCO	inactive	–
O=C(O)c1ccccc1OP(=O)(O)O	inactive	–
C[n+]1ccccc1/C=N/O	inactive	–
Cn1c([N+](=O)[O-])cnc1COC(N)=O	inactive	–
Cn1c(=O)c2c(ncn2CCO)n(C)c1=O	inactive	–
Cc1cccc(C(=O)O)c1O	inactive	–
C[N+]1(C)CCCC(OC(=O)C(O)(c2ccccc2)c2ccccc2)C1 (configuration not stated)	inactive	–
NC(=O)NC1NC(=O)NC1=O (configuration not stated)	inactive	–
NC(N)=NS(=O)(=O)c1ccc(N)cc1	inactive	–
CC1CCc2cc(F)cc3c(=O)c(C(=O)O)cn1c23 (configuration not stated)	inactive	–
O=C(O)c1cc(=O)c2ccccc2o1	inactive	–
CCCCCC(C)N (configuration not stated)	inactive	–
Cc1[nH]c(C)c(Cl)c(=O)c1Cl	inactive	–
CCOC(N)=O	inactive	–
CC(N)CCCC(C)(C)O (configuration not stated)	inactive	–
C/C=C/C(=O)N(CC)c1ccccc1C	inactive	–
O=c1[nH]cnc2nc[nH]c12	inactive	–
Cc1cc(NC(=O)C2=C(O)c3ccccc3S(=O)(=O)N2C)no1	inactive	–
NS(=O)(=O)c1cc(C2(O)NC(=O)c3ccccc32)ccc1Cl (configuration not stated)	inactive	–
O=C(O)c1ccccc1C(=O)Nc1ccc(S(=O)(=O)Nc2nccs2)cc1	inactive	–

What follows are molecules tested against Cytochrome P450 3A4 (Homo sapiens) (UniProt P08684) (assay: qHTS Assay for Activators of Cytochrome P450 3A4 (AID 885; note: nearly all actives have a fitted effect of over 65% in size)). Settings: recombinant CYP3A4, Luciferin-PPXE luminescence, 60 min; series mostly up to 57.1 µM.
Outline: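 Activators are scored by enhanced luminescence from CYP3A4 conversion of luciferin-PPXE (25uM, equal to KM) to luciferin, after 60 min at RT with an NADPH-regenerating system.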

Compound	outcome
C=CCSCC1Nc2cc(Cl)c(S(N)(=O)=O)cc2S(=O)(=O)N1 (configuration not stated)	inactive
COc1ccc2cc(CCC(C)=O)ccc2c1	inactive
O=C(O)c1ccccc1C(=O)Nc1ccc(S(=O)(=O)Nc2nccs2)cc1	inactive

The molecules below were run against Cytochrome P450 2D6 (Homo sapiens) (UniProt P10635) (assay: qHTS Assay for Inhibitors and Substrates of Cytochrome P450 2D6 (AID 891; note: nearly all actives have a fitted effect of over 60% in size; note: potency is the fitted concentration of half-maximal effect;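 for activity change, negative = inhibition: luciferin methyl ether substrate demethylated by CYP2D6 with NADPH regeneration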)). Settings: recombinant CYP2D6, luciferin-ME EGE luminescence; series mostly up to 11.4 µM.
Cytochrome P450 2D6 (Homo sapiens), sequence (P10635 whole entry, looked up): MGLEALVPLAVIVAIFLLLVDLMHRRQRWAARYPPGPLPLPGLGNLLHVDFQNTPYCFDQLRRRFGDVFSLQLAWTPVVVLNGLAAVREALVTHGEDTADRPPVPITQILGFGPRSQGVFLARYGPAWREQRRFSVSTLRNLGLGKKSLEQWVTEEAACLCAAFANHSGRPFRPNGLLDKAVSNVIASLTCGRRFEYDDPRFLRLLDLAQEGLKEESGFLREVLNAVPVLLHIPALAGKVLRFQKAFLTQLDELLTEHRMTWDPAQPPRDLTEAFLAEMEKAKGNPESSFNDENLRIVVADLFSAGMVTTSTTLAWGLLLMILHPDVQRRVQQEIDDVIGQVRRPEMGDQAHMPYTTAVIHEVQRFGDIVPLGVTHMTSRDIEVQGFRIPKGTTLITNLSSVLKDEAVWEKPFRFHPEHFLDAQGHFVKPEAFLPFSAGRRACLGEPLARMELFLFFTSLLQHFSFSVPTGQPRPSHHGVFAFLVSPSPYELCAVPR
Outline: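 Luminescent read-out of luciferin formed by 5 nM human CYP2D6 demethylating 30 uM Luciferin-ME EGE (Km level) over 60 min at room temperature after NADPH regeneration addition. Data normalized to full inhibition by 1.43 uM quinidine.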

Compound	Potency
CC(=O)SC[C@@H](Cc1ccccc1)C(=O)NCC(=O)OCc1ccccc1	316 nM (active)
CC[N+](C)(CC)CCOC(=O)C1c2ccccc2Oc2ccccc21	3980 nM (active)
NS(=O)(=O)c1ccc(C(=O)O)cc1	inactive
CCN(CC)CCOC(=O)C(c1ccccc1)c1ccccc1	5010 nM (active)
CC[N+](CC)(CC(=O)Nc1c(C)cccc1C)Cc1ccccc1	7.9 nM (active)
